Among all 300,000 compounds or so, about 3,200 (1.1%) were called active. The sample as a whole holds a higher share of actives than the screen did. A number with no mark means an inactive call.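 How the source made its calls: active means inhibition above the campaign mean inhibition plus 3 SD (cut at about 35% in these data); inactive means the rest.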
Each compound was assayed against Glutathione S-transferase omega-1 (Homo sapiens) (UniProt P78417) (assay: inhibitors of recombinant GSTO1, primary screen, counter-screen for RBBP9 inhibitor project, biochemical, fluorescence polarization (AID 1974;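 further: 0% = GSTO1-1 with DMSO and 100% = wells lacking GSTO1-1 enzyme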)). Details: recombinant GSTO1, activity-based probe fluorescence polarization; at 5.96 µM; stronger effect = higher value.
Sequence of Glutathione S-transferase omega-1 (Homo sapiens) (P78417 whole entry, looked up): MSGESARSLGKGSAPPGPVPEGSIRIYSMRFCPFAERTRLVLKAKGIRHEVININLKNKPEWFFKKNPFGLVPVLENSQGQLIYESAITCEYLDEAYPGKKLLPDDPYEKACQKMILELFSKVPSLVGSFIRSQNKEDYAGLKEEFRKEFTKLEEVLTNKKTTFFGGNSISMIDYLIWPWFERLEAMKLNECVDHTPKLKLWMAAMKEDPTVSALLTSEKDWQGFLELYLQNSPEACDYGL
In the case of `Nc1c(-c2ccccc2)nnn1Cc1ccccc1`, the inhibition is reported as 16.3%.
For `COc1ccc(C(=O)NCC(=O)N/N=C/c2ccc([N+](=O)[O-])s2)cc1OC`, the inhibition was 27.8%.
Work on `O=C(N/N=C/c1c[nH]c2ccccc12)c1ccccc1O` yielded an inhibition of -1.35%.
`COc1ccccc1C(=O)NCCC(=O)NN1C(=O)NC2(CCCCC2)C1=O` was tested, and the inhibition was 0.1%.
Work on `O=C(Nc1cc(-c2ccccc2)nn1-c1ccccc1F)c1ccc([N+](=O)[O-])cc1` yielded an inhibition of -3.44%.
With `O=C(c1[nH]ncc1-c1ccc(Cl)cc1)C1CO1` (stereo not given) the inhibition was 69.7% (active).
Work on `CN(C)c1ccc(S(=O)(=O)NCC(=O)NCC2CCCCC2)cc1[N+](=O)[O-]` yielded an inhibition of -5.25%.
`CCC1(c2ccccc2)NC(=O)N(CC(=O)Nc2ccccc2C(=O)NC2CCCC2)C1=O` (stereo not given) was tested, and the inhibition was 8.02%.
Work on `Cc1cc(=O)[nH]c(SCc2ccc(Cl)cc2)n1` yielded an inhibition of -4.37%.
`OCCn1c(-c2ccccc2)csc1=Nc1ccccc1` was tested, and the inhibition was -1.25%.
For `COc1ccc(N(C(=O)c2cccnc2)S(=O)(=O)c2ccc(OC)c(OC)c2)cc1`, the inhibition was 8.53%.
With `O=C(N/N=C/c1ccc(O)c(O)c1)C1c2ccccc2Oc2ccccc21` the inhibition was 35.5% (active).
`Oc1c(C=Nc2cccc3nsnc23)ccc2ccccc12` was tested, and the inhibition was 64.1% (active).
`COC(C[C@@H](O)C[C@H](O)[C@H](C)OCc1ccccc1)OC` showed an inhibition of 3.16%.
Work on `CCOc1ccc(C(c2c(C)[nH][nH]c2=O)c2c(C)[nH][nH]c2=O)cc1OCC` yielded an inhibition of 23.6%.
In the case of `CN(C)CCc1c[nH]c2ccc(Cn3cncn3)cc12`, the inhibition is reported as 4.56%.
With `CCN(CC(=O)NCc1cccs1)C(=O)c1ccc(OC)c(S(=O)(=O)N2CCOCC2)c1` the inhibition was 11.9%.
With `CCOc1ccc(/C=C/C(=O)N(CC)CC(=O)NCc2cccs2)cc1OC` the inhibition was 19.7%.
In the case of `O=C(CCCn1c(SCC(=O)c2ccc(F)cc2)nc2ccccc2c1=O)NCc1ccco1`, the inhibition is reported as 5.62%.
Compound `Cc1cccc(C)c1NC(=O)CNC(=O)c1c(C)nn(-c2ccccc2)c1C` has an inhibition of -1.44%.
With `OCC[C@H]1C[C@@H](O)[C@H](O)[C@]2(OCCCc3ccccc32)O1` the inhibition was -3.33%.
`COc1cccc(N(C(=O)C2COc3ccccc3O2)C(C(=O)NC2CCCCC2)c2ccc(O)cc2)c1` (stereo not given) showed an inhibition of 0.47%.
With `Cc1cc(N2CCN(S(=O)(=O)c3ccc(C)c(C)c3)CC2)c2ccccc2n1` the inhibition was -2.63%.
`CCC(C)c1ccccc1N1CC(C(=O)N2CCN(S(=O)(=O)c3ccc(F)cc3)CC2)CC1=O` (stereo not given) showed an inhibition of 2.71%.
`COc1ccc(C(=O)Oc2ccc(-c3nnco3)cc2)cc1S(=O)(=O)N1CCOCC1` showed an inhibition of 8.84%.
In the case of `CC(NC(=O)COC(=O)c1cc(=O)[nH]c2ccccc12)c1ccccc1` (stereo not given), the inhibition is reported as -7.45%.
With `Cc1ccc(Cn2nnc3c(=O)[nH]c(C4CCN(S(=O)(=O)/C=C/c5ccccc5)CC4)nc32)cc1` the inhibition was -24.4%.
For `COc1cccc(N2CC(NC(=O)c3ccc4ccccc4c3)CC2=O)c1` (stereo not given), the inhibition was -0.99%.
Work on `COc1cc(/C=N/NC(=O)c2cc(-c3ccccc3C)nc3ccccc23)cc(OC)c1O` yielded an inhibition of 3%.
In the case of `O=C(c1cc(-c2ccc(Cl)s2)nc2ccccc12)N1CCOCC1`, the inhibition is reported as -12.9%.
`Cc1ccc(S(=O)(=O)CC(=O)Nc2sc(C)c(C)c2C(N)=O)cc1` showed an inhibition of 0.44%.
Work on `Cc1ccc(SCc2cc(=O)[nH]c(N3CCCCC3)n2)cc1` yielded an inhibition of -1.38%.
`Cc1ccc(C)c(-c2nnc(NC(=O)CS(=O)(=O)c3ccccc3)o2)c1` showed an inhibition of 9.44%.
In the case of `O=[N+]([O-])c1ccc(C=Nc2ccc(Cl)cc2Cl)s1`, the inhibition is reported as 38.5% (active).
In the case of `CN1C(C(=O)NCc2ccco2)CC2Cn3c(nc4ccccc43)C21` (stereo not given), the inhibition is reported as 6.49%.
Work on `CO[C@@H]1[C@@H](OC(N)=O)[C@@H](O)C(Oc2ccc3c(O)c(NC(=O)c4ccc(O)c(CC=C(C)C)c4)c(=O)oc3c2C)OC1(C)C` (stereo not given in full) yielded an inhibition of 2.82%.
`Cc1ccsc1C(=O)N/N=C/c1ccc([N+](=O)[O-])cc1` was tested, and the inhibition was 0.47%.
In the case of `Cc1ccc(C(=O)N/N=C/c2sc(=O)n(Cc3cccc(C(=O)O)c3)c2Cl)cc1`, the inhibition is reported as 40.4% (active).
With `COc1ccc(NC(=O)CN(C)C(=O)c2cc(-c3ccc(C)o3)nc3ccccc23)cc1` the inhibition was 5.17%.
For `CSc1nsc(SCC(=O)Nc2cc(C(=O)O)ccc2C)n1`, the inhibition was -0.11%.
In the case of `COC(=O)c1ccc(CSc2nncn2C)cc1`, the inhibition is reported as -6.04%.
For `COc1ccccc1CCCNC(=O)C1CCC(=O)N(CCN2CCOCC2)C1` (stereo not given), the inhibition was 63.1% (active).
With `COC(=O)CCCC1=CC2=C(c3ccccc3)C(=O)C(C)(OC(=O)C3CCCC3)C(=O)C2=CN1c1ccc(OC)cc1` (stereo not given) the inhibition was 40% (active).
In the case of `O=[N+]([O-])C(=c1ccc2c(c1)N1C3=C(CCCC3)CC3CCCCC31N=2)[N+](=O)[O-]` (stereo not given), the inhibition is reported as 35.2% (active).
Compound `CCCn1c(C)cc(-c2csc(NC(=O)CCc3nc4ccccc4c(=O)[nH]3)n2)c1C` has an inhibition of -4.01%.
`O=[N+]([O-])c1ncc(Br)cc1Nc1ccccc1` gave an inhibition of 13.4%.
With `Cc1ccc(NS(=O)(=O)c2ccc(C(=O)NCCCN3CCOCC3)cc2)cc1` the inhibition was 10.7%.
For `CCOc1ccc(NC(=O)CCC(=O)N/N=C/c2ccc([N+](=O)[O-])s2)cc1`, the inhibition was 5.9%.
For `Cc1cccc(C(C)C)c1NC(=O)COC(=O)C1CC(=O)N(Cc2ccccc2)C1` (stereo not given), the inhibition was 7.97%.
With `CC(=O)CC[C@@H](C)O[C@@H]1OC(C)[C@H](O)CC1O` (stereo not given in full) the inhibition was -1.35%.
For `CC1=C(N2CCN(c3ncccn3)CC2)CCC1=O`, the inhibition was -2.06%.
`O=C(NCCSc1ncc(-c2ccccc2)[nH]1)c1ccco1` was tested, and the inhibition was 5.65%.
In the case of `COc1ccc2c(c1)[C@H]1[C@H](CO2)[C@H](c2ccccc2)[C@]2(C)C(=O)Nc3cc(F)c(F)cc3C(=O)N12`, the inhibition is reported as -3.75%.
`COc1ccc2c(c1)C(=O)Nc1cc(Cl)ccc1N2` gave an inhibition of 9.43%.
`NC(=S)N/N=C/c1coc2cc(Cl)ccc2c1=O` gave an inhibition of 0.72%.
Compound `CC(Sc1nn(-c2ccc(Cl)cc2)c(=S)s1)C(=O)NCC1CCCO1` (stereo not given) has an inhibition of -4.24%.
For `CCOC(=O)C1=C(c2ccc(OC)cc2)C(=O)c2ccccc2C1=O`, the inhibition was 40.5% (active).
Work on `NC(=O)NCCCC(=O)O` yielded an inhibition of 6.89%.
Compound `COc1ccc(-c2csc(Cc3nc(O)cs3)n2)cc1` has an inhibition of 8.36%.
With `CCN1CC=C2C(C#N)=C(N)C(C#N)(C#N)[C@H](c3ccoc3)[C@H]2C1` the inhibition was 38% (active).
For `CC(=O)C12CC(C)=C(C)CC1CC1C3CCC4=CC(=O)CCC4(C)C3CCC12C` (stereo not given), the inhibition was 0%.
In the case of `Oc1ccc(CNc2ccccc2O)cc1`, the inhibition is reported as 41.7% (active).
For `CC[N+](C)(CC)CCC[n+]1c(-c2ccccc2)c2cc(N)ccc2c2ccc(N)cc21`, the inhibition was 92.8% (active).
In the case of `CCOC(=O)N1CCC(NC(=O)CCc2ccccc2)CC1`, the inhibition is reported as -0.86%.
Compound `COCCCN(C(=O)CSCc1ccc(C)cc1)c1c(N)n(Cc2ccccc2)c(=O)[nH]c1=O` has an inhibition of -12.2%.
With `OCc1ccc(-c2ccccc2)c(-c2ccccc2)c1` the inhibition was 0.95%.
`Cc1cccc(C)c1NC(=O)CSc1ccc([N+](=O)[O-])cn1` gave an inhibition of 5.11%.
`CCN(CC(=O)Nc1ccccc1C(F)(F)F)C(=O)CSCc1c(C)noc1C` was tested, and the inhibition was -6.06%.
For `COc1ccc(S(=O)(=O)N2CCOCC2)cc1NC(=O)CSc1ncnc2ccccc12`, the inhibition was 38.4% (active).
`COc1ccc(NC(=O)CN(C)C(=O)c2cccc(S(=O)(=O)N3CCN(c4ccccc4)CC3)c2)cc1` gave an inhibition of 0.96%.
Compound `O=C(Nc1cc2c3c(c1)CC(=O)N3CCC2)c1ccccc1F` has an inhibition of -2.65%.
With `Cc1ccccc1S(=O)(=O)N1[C@@H](c2cccc(Cl)c2)C(C(=O)O)=CC[C@H]1c1ccc(Cl)cc1` the inhibition was -219%.
`O=C(Cc1ccccc1)Nc1cccc(NC(=O)c2ccccc2)c1` was tested, and the inhibition was -4.68%.
`Nc1ccccc1/C=N\N=C/c1ccccc1N` showed an inhibition of 8.02%.
In the case of `CC(=O)N1CCN(C(=O)c2cc(-c3ccc(C)o3)nc3ccccc23)CC1`, the inhibition is reported as 5.42%.
Compound `COc1ccc(Cc2nnc(SCC(=O)N(c3ccccc3)C(C)C)n(N)c2=O)cc1` has an inhibition of -0.68%.
`COCC(C)OC(=O)c1c(N)n(CCCN2CCOCC2)c2nc3ccccc3nc12` (stereo not given) gave an inhibition of 11.9%.
With `Cc1cccc(N2CCN(c3ccc(NC(=O)/C=C\C(=O)O)cc3)CC2)c1` the inhibition was 42.2% (active).
Compound `CC1(C)Cc2ccccc2-c2[nH]c(=S)[nH]c(=O)c21` has an inhibition of 3.5%.
Compound `O=c1cc(O)nc(SCc2ccccc2Cl)[nH]1` has an inhibition of -11.3%.
`COc1ccc(C)cc1Nc1nc(-c2c(C)[nH]c3ccccc23)cs1` was tested, and the inhibition was 0.17%.
`Cc1ccc(N(Cc2cc(=O)[nH]c3ccccc23)C(=O)CCl)cc1` was tested, and the inhibition was 80% (active).
For `C#CCOCCOCCOCCNc1nc(N2CCN(C(=O)CCCCCCCCCCNC(=O)Cn3cc(CCCCCN)nn3)CC2)nc(N2CCN(C(=O)CCCCCCCCCCNC(=O)[C@H](CO)n3cc(CCCSC)nn3)CC2)n1`, the inhibition was 4.11%.
`O=C(NCCS(=O)(=O)N1CCN(c2ccccc2)CC1)c1ccco1` was tested, and the inhibition was 1.82%.
Compound `COc1ccc(COC(=O)NC(C(=O)O)c2ccccc2)cc1` (stereo not given) has an inhibition of 8.98%.
`Cc1ccc(S(=O)(=O)Nc2nc3ccccc3nc2N2CCc3ccccc3C2)cc1` gave an inhibition of 0.1%.
With `Cc1ccc(SCCSc2ncccn2)cc1` the inhibition was -0.48%.
`Cc1ccc(S(=O)(=O)N2CCCCC2)cc1C(=O)N(C)CC(=O)Nc1cccc(F)c1` was tested, and the inhibition was 6.24%.
With `Oc1ccc2ccccc2c1N=Nc1nccs1` the inhibition was 52% (active).
With `COC(=O)c1ccc(CSc2nncn2N)cc1` the inhibition was 61% (active).

From PubChem BioAssay AID1974 (The Scripps Research Institute Molecular Screening Center, 2009)
